Measured potencies and affinities stand elsewhere.
Biological target: Peroxisome proliferator-activated receptor gamma (Homo sapiens) (UniProt P37231)
Test: PPARg ligand-binding domain binders, dose response, PPARg partial agonist project, biochemical, fluorescence polarization, PolarScreen (AID 504453)
Conditions: fluorescence polarization competition; series mostly up to 10 µM; fold change, lower = more binding: at the top concentration; call rule not given here

Peroxisome proliferator-activated receptor gamma (Homo sapiens), sequence (P37231 232-505 limits assumed): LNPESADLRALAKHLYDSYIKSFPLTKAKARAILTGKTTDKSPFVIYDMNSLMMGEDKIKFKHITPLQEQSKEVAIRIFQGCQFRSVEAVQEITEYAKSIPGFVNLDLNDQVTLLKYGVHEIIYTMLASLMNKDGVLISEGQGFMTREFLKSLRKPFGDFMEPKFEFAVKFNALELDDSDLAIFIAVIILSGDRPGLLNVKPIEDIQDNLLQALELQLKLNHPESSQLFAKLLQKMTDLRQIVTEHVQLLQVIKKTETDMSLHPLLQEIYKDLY

Fold change, lower = more binding, inactive:
COc1ccc2c(c1)c(=O)c(C(=O)c1ccc(F)cc1)cn2CC(=O)Nc1ccc(F)cc1 1 fold
Cc1cc(C(=O)CN2C(=O)C(=O)N(Cc3ccccc3)C2=O)c(C)n1-c1ccc2c(c1)OCCO2 1 fold
O=C(CSc1nc(=O)n(CCN2CCOCC2)c2c1CCCC2)Nc1cccc([N+](=O)[O-])c1 1.02 fold
COc1ccc2c(c1)c(=O)c(C(=O)c1ccc(C)cc1)cn2CC(=O)Nc1ccc(F)cc1 0.99 fold
O=C(Nc1ccccc1Cl)C(=O)c1cn(CC(=O)N2CCOCC2)c2ccccc12 0.99 fold
COc1ccccc1N1C(=O)C2C(C(=O)c3ccccc3)=NN(c3ccc(C)cc3)C2C1=O (stereo unspecified) 0.99 fold
CCOc1ccc(C2c3[nH]c4ccccc4c3CCN2Cc2cccn2-c2ncccn2)cc1 (stereo unspecified) 0.98 fold
O=C(C1=C(O)C(=O)N(c2nc3ccc(Cl)cc3s2)C1c1ccco1)c1ccco1 (stereo unspecified) 1 fold
COc1cccc(Cn2nc3c4cc(F)ccc4n(Cc4ccc(F)cc4)cc-3c2=O)c1 1.03 fold
COc1ccccc1-n1cc(C(=O)c2cc(Cl)ccc2O)cc(C#N)c1=O 1 fold
CN1CCN(S(=O)(=O)c2ccc(Sc3nc4ccccc4[nH]3)c3nsnc23)CC1 1.01 fold
